Measured values as given in paper PMC5540273 (PLoS ONE, 2017).

Tests used:
Details in all cases: concentration: 1 μM, replicates: in singlicate; n = 1
[1] = test system: PIP5K1A
[2] = test system: PIP5K1C
[3] = test system: PIP5K2B
[4] = test system: T1, PIP5K2C
T1 construct: gene PIP4K2C

[5] = test system: T2, PKAC-alpha
T2 construct: gene PRKACA

[6] = test system: T3, PKAC-beta
T3 construct: gene PRKACB

[7] = test system: PKMYT1
[8] = test system: PKN1
[9] = test system: PKN2
[10] = test system: PLK1
[11] = test system: PLK2
[12] = test system: PLK3
[13] = test system: PLK4
[14] = test system: PRKCD
[15] = test system: PRKCE
[16] = test system: PRKCH
[17] = test system: PRKCI
[18] = test system: PRKCQ
[19] = test system: PRKD1
[20] = test system: PRKD2
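Also: KINOMEscan kinase panel screen.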

Compound | %Inh [1] | %Inh [2] | %Inh [3] | %Inh [4] | %Inh [5] | %Inh [6] | %Inh [7] | %Inh [8] | %Inh [9] | %Inh [10] | %Inh [11] | %Inh [12] | %Inh [13] | %Inh [14] | %Inh [15] | %Inh [16] | %Inh [17] | %Inh [18] | %Inh [19] | %Inh [20]
COc1cccc(NC(=O)NCCNc2ccnc(Nc3ccc(F)cc3)n2)c1 [GSK1379879] | 40% | 63% | 13% | 29% | 0% | 0% | 1% | 12% | 0% | 0% | 0% | 0% | 4% | 0% | 18% | 5% | 20% | 12% | 0% | 0%
CN(C)CCNS(=O)(=O)c1ccc(-c2ccnc3[nH]ccc23)cc1 [GSK977620] | 8% | 32% | 0% | 0% | 98.4% | 97.7% | 14% | 9% | 56% | 0% | 0% | 0% | 1% | 83% | 88% | 82% | 21% | 62% | 0% | 10%
Cn1cc(-c2ccc3c(c2)CCN3C(=O)Cc2cc(F)cc(C(F)(F)F)c2)c2c(N)ncnc21 [GSK2635225] | 27% | 28% | 2% | 15% | 6% | 0% | 0% | 6% | 0% | 8% | 3% | 0% | 0% | 18% | 1% | 0% | 0% | 17% | 0% | 14%
O=C(O)C(F)(F)F.O=c1[nH]ccc2nc(N[C@@H]3CCNC3)nc(Nc3ccc4c(c3)S(=O)(=O)CC4)c12 [GSK2181306] | 57% | 84% | 84% | 76% | 24% | 43% | 16% | 0% | 71% | 31% | 5% | 0% | 97.4% | 99.1% | 97.9% | 92.9% | 78% | 53% | 92.1% | 96.2%
CN(c1ccc(NC(=O)Nc2cccc(Cl)c2)cc1)c1ccnc(N)n1.Cl [GW830707] | 12% | 0% | 0% | 29% | 13% | 26% | 3% | 0% | 0% | 26% | 14% | 3% | 14% | 7% | 28% | 0% | 0% | 0% | 0% | 0%
CC(C)c1nc(-c2cccc(NS(=O)(=O)c3c(F)cccc3F)c2)c(-c2ccnc(Nc3ccc(N4CCOCC4)nc3)n2)s1.Cl [GSK1723980] | 0% | 20% | 18% | 85% | 0% | 0% | 0% | 16% | 0% | 0% | 0% | 0% | 100% | 0% | 0% | 2% | 20% | 27% | 93.9% | 99.4%
Cc1ccc(Nc2ccnc(Nc3ccc(C)c(F)c3)n2)cc1O.Cl [GW582868] | 27% | 47% | 5% | 70% | 0% | 0% | 0% | 23% | 0% | 0% | 0% | 3% | 0% | 0% | 6% | 0% | 25% | 0% | 0% | 0%
Cc1ccc(C)c(NC(=O)Nc2ccc(C)c(-c3ccc(C(=O)Nc4ccncc4)cc3)c2)c1 [GSK1398473] | 0% | 0% | 8% | 2% | 27% | 20% | 17% | 26% | 0% | 0% | 0% | 0% | 0% | 0% | 4% | 10% | 0% | 32% | 8% | 3%
COc1ccc(C2=C(Nc3cccc(O)c3)C(=O)NC2=O)cc1 [SB-390766] | 4% | 82% | 0% | 10% | 0% | 0% | 13% | 0% | 38% | 95.9% | 0% | 0% | 13% | 0% | 49% | 0% | 18% | 0% | 0% | 4%
O=C(Nc1n[nH]c2nc(-c3ccccc3O)ccc12)C1CC1 [SB-711880] | 0% | 77% | 0% | 43% | 0% | 0% | 7% | 0% | 0% | 0% | 0% | 0% | 0% | 25% | 0% | 0% | 27% | 0% | 0% | 5%
